In all, about 150,000 compounds went through this assay and about 6,500 (4.3%) were called active. Not shown: some 12% with an inconclusive outcome. The list comes from a sample in which actives are over-represented; it also holds similar structures and randomly drawn compounds. Values without a mark were called inactive. Calls come from the whole dose curve; as a rule, active = well fitted inhibition curve with a large enough effect (not every such curve was filed as active); inconclusive = small, poorly fitted or top-dose-only effect, or another doubt; inactive = no such curve, though single readings can be large or run the other way.
% is set by controls: 0 for no effect and ±100 for the full control effect; potency is the fitted concentration of half-maximal effect.

Chain of 15-hydroxyprostaglandin dehydrogenase [NAD(+)] (Homo sapiens) (P15428 whole entry, looked up): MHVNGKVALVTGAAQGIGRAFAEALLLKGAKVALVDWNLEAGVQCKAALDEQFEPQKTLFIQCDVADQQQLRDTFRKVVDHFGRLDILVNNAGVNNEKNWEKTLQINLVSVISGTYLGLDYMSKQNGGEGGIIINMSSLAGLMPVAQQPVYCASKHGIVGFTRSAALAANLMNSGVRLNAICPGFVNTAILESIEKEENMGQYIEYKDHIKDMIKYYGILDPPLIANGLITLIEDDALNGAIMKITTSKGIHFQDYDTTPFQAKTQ

In the experiment the target is 15-hydroxyprostaglandin dehydrogenase [NAD(+)] (Homo sapiens) (UniProt P15428). The experiment can be described thus: qHTS Assay for Inhibitors of HPGD (15-Hydroxyprostaglandin Dehydrogenase). Particulars: purified HPGD, NADH fluorescence kinetic, PGE2 substrate; activity change, negative = inhibition: stronger effect = lower value. Summed up:
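20 nM HPGD preincubated 15 min at room temperature with compound in 50 mM Tris-HCl pH 8, 0.01% Tween 20. Started with 1 mM NAD+ and 30 uM prostaglandin E2; NADH fluorescence (360/450 nm) read 5 times over 30-s intervals, last minus first.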
A general note: Quantitative high-throughput screening tests each substance at several concentrations.
In the case of `Cc1nn(CC(=O)Nc2nc3ccccc3s2)c(C)c1[N+](=O)[O-]`, the activity change, negative = inhibition is -4.84%. The same measure, in the same setting: next, `Nc1nc(SCCOc2ccccc2)n[nH]1`: -1.6%. `O=[N+]([O-])c1c(NCCO)cc(Sc2nc3ccccc3s2)c2nonc12`: the Potency is 11.2 µM (active). Regarding `O=C(O)C1CCN(c2ncnc3ccc(-c4ccccc4C(F)(F)F)cc23)CC1`, the Potency is 1.26 µM (active). As to `CCOc1ccc(/C=N/OCC(=O)NCc2cccs2)cc1`, the Potency was 15.8 µM (active). In the case of `Cc1nc2ccccc2nc(C)c1=NOCc1ccc(Cl)cc1Cl`, the activity change, negative = inhibition is -8.26%. Same read-out and setting: to `COc1ccc(C(=O)Nc2c(Cl)cc(Cl)cc2C(=O)N2CCC(C)CC2)cc1` belongs -13.4%.

As for `CC(CNc1ccc([N+](=O)[O-])c2cccnc12)Nc1c([N+](=O)[O-])cc(C(F)(F)F)cc1[N+](=O)[O-]` (stereo unspecified), the activity change, negative = inhibition is -20.4%.

With `O=C(Nc1cccc2ncccc12)C(Cl)(Cl)Cl`, the activity change, negative = inhibition is -18.4%. With `COC(=O)c1cc(C(=O)CSc2nc(C)cc(C)n2)ccc1O`, the Potency was 17.8 µM (active). For `COc1ccc(/C=C2\NC(=O)[C@@H]3Cc4ccccc4CN3C2=O)cc1`, the activity change, negative = inhibition was -5.55%. `CCOc1ccc(S(=O)(=O)NCC2CCCO2)cc1` (stereo unspecified): the activity change, negative = inhibition is -2.22%. As for `COC(=O)c1cc(C(=O)OC)cc(N2C(=O)CC(N3CCN(c4ccccc4)CC3)C2=O)c1` (stereo unspecified), the activity change, negative = inhibition was -19.8%. Consider `Cc1ccc(C(=O)N/C(=C/c2cccnc2)C(=O)O)cc1`, for which the activity change, negative = inhibition was -13.7%. On to `O=C(Nc1nc(-c2ccc3c(c2)OCO3)cs1)c1ccncc1`, for which the activity change, negative = inhibition is -1.69%. As to `C[C@@]12CCC(=O)C=C1CC[C@H]1C2[C@@H](O)C[C@]2(C)[C@@H]1CC[C@@]2(O)C(=O)COC(=O)C1CCCC1` (stereo partly specified), the activity change, negative = inhibition was 2.72%. The same measure, in the same setting: next, `COC(=O)CCNc1ccc2c(c1)OCCO2`: -9.02%; `Cc1ccccc1Cn1nc(C)c(NC(=O)C(F)(F)F)c1C`: 0.212%.

As for `C/C(=N\NC(=O)Cc1ccc(F)cc1)c1ccc(F)cc1`, the activity change, negative = inhibition is -3.27%.

Consider `Cc1cc(C)c(C#N)c(SCS(=O)c2ccc(C(C)(C)C)cc2)n1` (stereo unspecified), for which the Potency was 15.8 µM (active). As to `CCCCc1cc2c(s1)CCCC/C2=N/O`, the activity change, negative = inhibition was -24.8%.

For the compound `CC(C)c1ccc(/C=C/C(=O)NNC(=O)c2cccnc2)cc1`, the activity change, negative = inhibition is -6.71%. `CC(C)(C)C1CCC(=NNC(=O)c2ccc(Br)o2)CC1` (stereo unspecified): the activity change, negative = inhibition is -11.4%. Regarding `O=C(NCCc1ccccc1)c1ccc(OCCOc2ccccc2)cc1`, the activity change, negative = inhibition is -14.9%. Same read-out and setting: next, `Cc1c(NC(=O)CCCOc2ccccc2)cccc1[N+](=O)[O-]`: -12.9%; `COC(=O)C1=C(C(=O)OC)[C@@H]2N(C)c3ccccc3[C@@]23C[C@@H](C(=O)OC)N(S(=O)(=O)c2ccc(Br)cc2)C3=N1`: 0.758%. As to `COc1ccccc1NC(=O)C1=C(C)NC2=C(C(=O)CCC2)C1c1ccc(C)o1` (stereo unspecified), the activity change, negative = inhibition was -4.54%. Consider `c1nc(COc2nsnc2N2CCOCC2)cs1`, for which the Potency is 31.6 µM (active). Take `CC(C)(C)C(=O)N1CCC[C@@]1(CO)C(=O)O`: the activity change, negative = inhibition is -2.24%. With `CC/C=C\C/C=C\C/C=C\C/C=C\C/C=C\C/C=C\CCC(=O)NCCc1ccc(O)c(O)c1`, the activity change, negative = inhibition was -14.7%. In the case of `CC/C=C\C/C=C\C/C=C\C/C=C\C/C=C\C/C=C\CCC(=O)NC(C)C(=O)O` (stereo unspecified), the activity change, negative = inhibition is -6.96%. Regarding `C/C(=N\NC(=O)CCn1nc(C)cc1C)C(C)(C)C`, the activity change, negative = inhibition was -2.63%. As to `N#Cc1ccccc1-n1c(N)c(C(=O)N2CCCC2)sc1=S`, the Potency was 25.1 µM (active). Consider `CCOC(=O)c1sc(=S)n(-c2cccc(OC)c2)c1N`, for which the Potency was 28.2 µM (active). Take `CNC(=O)c1csc(-c2ccccc2)n1`: the activity change, negative = inhibition is -8.99%. On to `CC(C)c1ccc(Nc2nnc(SCC(=O)c3nnc(-c4ccccc4)o3)s2)cc1`, for which the Potency was 31.6 µM (active). Consider `Cc1ccc(/C=C(\C#N)C(=O)Nc2cccc3ncccc23)o1`, for which the Potency is 39.8 µM (active). Turning to `CN(C)S(=O)(=O)c1cccc(NC(=S)N/N=C/C(=O)c2ccccc2)c1`, the activity change, negative = inhibition is -16%. Regarding `Oc1cc2c(cc1O)CN(C(=S)NCCc1ccc(Cl)cc1)CCC2`, the Potency was 14.1 µM (active). In the case of `CCCCS(=O)(=O)N1C2=NC(C(=O)OC)=C(C(=O)OC)[C@@H]3N(Cc4ccccc4)c4ccccc4[C@]23C[C@H]1C(=O)OC`, the activity change, negative = inhibition was -6.02%. Still for that read-out and setting: next, `CC(Sc1nc2cc(Cl)ccc2s1)C(=O)Nc1ccc2c(c1)OCO2` (stereo unspecified): -22.7%; `COc1cc2c(cc1OC)C(=O)NCC(C)(C)O2`: -19.2%; `COC1=CCC2([N+](=O)[O-])CN(CC(=O)O)CC1([N+](=O)[O-])C2` (stereo unspecified): -5.2%. Same read-out and setting: to `CCOc1cc(CNCc2ccccn2)ccc1OCC(=O)NC(C)(C)C` belongs -9.37%. On the same count and under the same terms, to `Cc1ccc(C(C)C)cc1OCCN1CCCC1` belongs 7.86%. `O=C(O)c1ccc(N=NN2CCOCC2)cc1`: the activity change, negative = inhibition was -13.6%. Regarding `COC(=O)c1cccc(NC(=O)CSc2nc(C)cc(=O)[nH]2)c1`, the Potency is 20 µM (active).

As to `c1ccc(CSc2nnc(-c3ccco3)n2Cc2ccccc2)cc1`, the activity change, negative = inhibition was -25.4%. Same read-out and setting: next, `COc1cccc(CC(=O)N2CCc3nc(COc4ccccc4)c4c(c3C2)CO[C@@H](C)C4)c1`: -2.54%; `O=C(/C=C/c1ccc(Cl)cc1)N1CCN(c2ccccc2[N+](=O)[O-])CC1`: -15%; `Cc1cc2oc(C(=O)Nc3c(C)n(C)n(-c4ccccc4)c3=O)c(C)c2cc1Cl`: -3.54%. As to `C=CCSC1=C(C#N)C(c2cc(Br)c(O)c(OC)c2)CC(=O)N1` (stereo unspecified), the Potency is 17.8 µM (active). For `O=C(CSc1ncnc2scc(-c3ccccc3)c12)NCc1ccc2c(c1)OCO2`, the activity change, negative = inhibition is -13.5%.

In the case of `Cc1ccc(S(=O)(=O)N(CC(=O)N2CCc3ccccc3C2)c2cccc(Cl)c2)cc1`, the activity change, negative = inhibition was -8.94%.

Consider `CCCCC(NS(=O)(=O)c1ccc(C)cc1)C(=O)Oc1ccc2c3c(c(=O)oc2c1)CCC3` (stereo unspecified), for which the activity change, negative = inhibition is -8.04%. In the case of `COc1ccc(-c2nc3c(c4c2C[C@H](c2ccccc2)OC4)CN(C(=O)c2cccnc2)CC3)c(C)c1`, the activity change, negative = inhibition was -9.44%. With `CC(=O)c1c(C)[nH]c(C(=O)OCC(=O)Nc2cc(S(=O)(=O)N3CCCCC3)ccc2C)c1C`, the activity change, negative = inhibition was -12.5%.

Regarding `CC(=O)c1c(N2CCOCC2)nc(=S)n(-c2cc(C)ccc2C)c1C`, the activity change, negative = inhibition was -12.5%.

Take `c1ccc(-n2ncc3c(N4CCCC4)ncnc32)cc1`: the activity change, negative = inhibition was -12.9%. On the same count and under the same terms, next, `Cc1ccc(C(=O)NC(C)c2ccccc2)cc1Br` (stereo unspecified): -29.6%; `CCOC(=O)Nc1ccccc1N1C(=O)c2ccccc2C1=O`: -2.62%; `C=CCN1c2ccccc2[C@]23C[C@@H](C(=O)OC)N(S(=O)(=O)c4ccc([N+](=O)[O-])cc4)C2=NC(C(=O)OC)=C(C(=O)OC)[C@H]13`: -18.4%. `Cc1cc(F)ccc1S(=O)(=O)Nc1ncnc2scc(-c3ccc(F)cc3)c12`: the activity change, negative = inhibition was -6.93%. On the same count and under the same terms, to `CCOC(=O)c1ccc(N2C(=O)CC(N(C)Cc3ccccc3)C2=O)cc1` (stereo unspecified) belongs -4.27%.

On to `O=C(c1cc(-c2cccs2)on1)N1CCCCC1`, for which the Potency was 1.78 µM (active).

As to `Cc1ccccc1NC(=O)CSC1=NCCN1`, the activity change, negative = inhibition is -5.67%. Same read-out and setting: next, `COc1cccc(C(=O)Nc2cc3c(cc2Br)OCCCO3)c1`: -9.03%; `COc1ccc(OC)c(-c2c(=O)n(OCc3ccccc3Br)c3ccccc3[n+]2[O-])c1`: -7.2%; `CC(C)=C1C2CCC1C1C(=O)N(NC(=O)c3ccco3)C(=O)C21` (stereo unspecified): -7.1%. Turning to `CCOC(=O)C1=NO[C@@]2(C=C(Br)C(=O)[C@H]3O[C@H]32)C1`, the activity change, negative = inhibition is -23%.

As to `CCCCC/C=C\C/C=C\CCCCCCCCCC(=O)O`, the activity change, negative = inhibition is -12.4%. `O=C(COC(=O)c1cc2c(s1)CCCC2)NCc1ccccc1Cl`: the activity change, negative = inhibition is -9.08%. On to `CCOc1ccccc1/C=c1\sc2nc(-c3ccco3)nn2c1=O`, for which the Potency was 17.8 µM (active). For `O=C(Nc1ccc2c(c1)OCCO2)c1ccncc1`, the activity change, negative = inhibition is -1.78%. Take `Cc1cc(C)n(C(=O)CCNC(=O)c2ccccc2Cl)n1`: the Potency was 15.8 µM (active). `Cc1sc2nc(SCC(N)=O)n(C)c(=O)c2c1C`: the activity change, negative = inhibition is -0.652%. Same read-out and setting: to `CCCN(CC1COc2ccccc2O1)C(=S)Nc1ccc(C)cc1` (stereo unspecified) belongs -7.28%. With `Cc1ccc(/C=N/NC(=O)c2sccc2OCc2ccc(F)cc2)cc1`, the Potency was 31.6 µM (active). As for `CCOC(=O)c1ccc2c(c1)nc(SCC(=O)NC(C)C)n2CC`, the Potency was 31.6 µM (active). As to `S=c1[nH]nc(-c2cccnc2)n1/N=C/C(Cl)=C\c1ccccc1`, the Potency is 1.58 µM (active). On to `O=C(CN1CCN(c2ccc(Cl)cc2)CC1)N1CCCC1`, for which the activity change, negative = inhibition was -1.51%.

For `COc1ccc(C(=O)COC(=O)c2ccc3ccccc3n2)cc1`, the activity change, negative = inhibition was -15.3%. As to `CC1(OC(=O)c2ccc(Cl)nc2)C(=O)Cc2cc(-c3ccsc3)ncc2C1=O` (stereo unspecified), the activity change, negative = inhibition was 2.16%. As to `COc1ccc(S(=O)(=O)N2CCCCC2)cc1Br`, the activity change, negative = inhibition is -1.54%. On to `COc1ccc(C(=O)Nc2nc(-c3ccc(OC)cc3)c(-c3ccc([N+](=O)[O-])cc3)s2)cc1`, for which the activity change, negative = inhibition is -12.2%.

`CNC(=O)n1ccc(C(=O)N2CCCCC2)n1`: the activity change, negative = inhibition is -21.9%. On the same count and under the same terms, next, `O=C1C=C(c2ccccc2)CCC1`: -3.18%. With `Cc1cccc(NC(=O)CN2C(=O)CNC2=O)c1`, the activity change, negative = inhibition was -7.22%. On the same count and under the same terms, next, `O=C(/C=C/c1cccs1)NCc1cccnc1`: -9.43%; `Cc1[nH]n(-c2cccc(Cl)c2)c(=O)c1-c1ccc(Cl)cc1`: -13%; `O=C(COC(=O)[C@H](Cc1ccccc1)NC(=O)c1cccs1)Nc1cc(F)ccc1F`: 2.87%.

These data come from PubChem BioAssay AID894 (National Center for Advancing Translational Sciences (NCATS), 2007).
